Source: ChEMBL document CHEMBL3988442, “University of Dundee, Small-Polar-MMV Screening Library” (2021)
For some of these results: Entries with a potency or affinity are not part of this list.

Assays:
Design in all cases: scale not given: direction of the effect not stated beside the values
[1] = target: Protein translocase subunit SecA (Escherichia coli (strain K12)) (UniProt P10408); assay: Assay to Identify E. coli SecA ATPase Inhibitors; type: functional; settings: 30 µM
[2] = target: T1, Ubiquitin-activating enzyme e1, putative (Leishmania donovani (strain BPK282A1)) (UniProt E9BSI1); assay: Leishmania donovani Ubiquitin Activating Enzyme (LdE1); type: functional; settings: 30 µM
T1 sequence (whole entry): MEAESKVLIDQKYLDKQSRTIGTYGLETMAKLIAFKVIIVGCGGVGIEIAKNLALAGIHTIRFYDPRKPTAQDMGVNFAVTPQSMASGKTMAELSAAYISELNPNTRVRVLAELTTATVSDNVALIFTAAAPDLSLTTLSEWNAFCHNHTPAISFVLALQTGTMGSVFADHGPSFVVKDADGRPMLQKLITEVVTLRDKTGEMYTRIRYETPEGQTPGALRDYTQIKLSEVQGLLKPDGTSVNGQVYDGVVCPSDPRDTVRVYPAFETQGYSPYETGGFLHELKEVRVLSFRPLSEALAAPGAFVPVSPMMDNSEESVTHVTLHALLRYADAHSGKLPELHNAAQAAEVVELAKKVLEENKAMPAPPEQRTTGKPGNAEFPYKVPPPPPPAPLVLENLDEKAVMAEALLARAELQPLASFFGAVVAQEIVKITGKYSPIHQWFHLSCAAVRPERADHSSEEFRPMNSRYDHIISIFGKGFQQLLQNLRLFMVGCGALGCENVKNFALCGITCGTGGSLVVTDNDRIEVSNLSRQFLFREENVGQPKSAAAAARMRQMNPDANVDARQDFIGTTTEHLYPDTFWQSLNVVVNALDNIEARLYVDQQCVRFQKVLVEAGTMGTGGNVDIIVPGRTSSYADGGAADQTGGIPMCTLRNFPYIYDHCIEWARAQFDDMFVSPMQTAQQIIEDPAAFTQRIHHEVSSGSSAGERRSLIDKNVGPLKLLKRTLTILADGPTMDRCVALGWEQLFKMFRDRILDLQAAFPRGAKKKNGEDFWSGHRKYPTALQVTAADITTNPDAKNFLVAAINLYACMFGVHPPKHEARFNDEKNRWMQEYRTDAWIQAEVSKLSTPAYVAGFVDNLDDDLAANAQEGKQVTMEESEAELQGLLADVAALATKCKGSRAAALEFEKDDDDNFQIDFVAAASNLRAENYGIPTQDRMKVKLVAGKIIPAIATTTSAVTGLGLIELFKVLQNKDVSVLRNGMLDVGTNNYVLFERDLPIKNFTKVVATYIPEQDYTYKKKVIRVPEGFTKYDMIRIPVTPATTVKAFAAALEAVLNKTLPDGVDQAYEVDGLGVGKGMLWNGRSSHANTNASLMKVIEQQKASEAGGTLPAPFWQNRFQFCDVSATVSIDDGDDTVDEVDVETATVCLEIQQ

[3] = target: AMP-activated protein kinase, AMPK (Homo sapiens) (UniProt P54646+O43741+P54619+Q9UGJ0+Q9Y478+Q13131+Q9UGI9); assay: AMP-dependent Kinase enzyme assay. An in vitro enzyme assay that detects ADP turnover that is directly proportional to AMPK activity. This uses naive AMPK that is activated during the assay with MK-8722; type: functional; settings: 30 µM
[4] = target: Sialic acid-binding Ig-like lectin 9 (Homo sapiens) (UniProt Q9Y336); assay: Hs-Siglec9 ALPHAscreen SOP 20170721; settings: 10 µM
[5] = system: Trypanosoma cruzi; assay: Trypanosoma cruzi phosphomannomutase and mannose-1-phosphate guanylyltransferase assay; type: functional; settings: 10 µM
[6] = target: T2, Arginase-2, mitochondrial (Homo sapiens) (UniProt P78540); assay: in vitro enzyme assay to detect the production of urea directly proportional to the activity of Arginase II; type: functional; settings: 33.3 µM; also: in the data most compounds retested in dose-response had high values
T2 sequence (whole entry): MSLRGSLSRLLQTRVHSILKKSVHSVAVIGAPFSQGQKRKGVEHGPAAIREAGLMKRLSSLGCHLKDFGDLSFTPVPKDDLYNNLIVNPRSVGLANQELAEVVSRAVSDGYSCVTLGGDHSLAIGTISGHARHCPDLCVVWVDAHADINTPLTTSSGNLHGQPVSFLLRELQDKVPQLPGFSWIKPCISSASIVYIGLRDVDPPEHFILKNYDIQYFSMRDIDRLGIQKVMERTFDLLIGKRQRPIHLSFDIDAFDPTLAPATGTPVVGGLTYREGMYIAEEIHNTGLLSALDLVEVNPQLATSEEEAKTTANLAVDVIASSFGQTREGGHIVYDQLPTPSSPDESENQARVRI

[7] = target: T3, Proteasome subunit beta (Trypanosoma cruzi) (UniProt O96673); assay: Trypanosoma cruzi proteasome chymotrypsin-like activity (TcProtChymo) assay.; also: in the data most compounds retested in dose-response had high values; type: functional; settings: 9.37 µM
T3 sequence (whole entry): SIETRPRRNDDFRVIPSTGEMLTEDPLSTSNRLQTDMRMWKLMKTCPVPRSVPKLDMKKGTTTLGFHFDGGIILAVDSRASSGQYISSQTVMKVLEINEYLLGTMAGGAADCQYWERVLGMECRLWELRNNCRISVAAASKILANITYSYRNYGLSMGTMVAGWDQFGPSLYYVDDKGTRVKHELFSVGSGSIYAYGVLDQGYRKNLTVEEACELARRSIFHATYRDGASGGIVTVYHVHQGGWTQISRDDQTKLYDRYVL

[8] = species: Homo sapiens; assay: To identify inhibition of the IFN signalling (Jak-Stat) pathway via expression of an eGFP reporter gene under the control of an IFN-stimulated response element (ISRE) containing MxA promoter.; type: functional; settings: 30 µM
[9] = target: T4, Tyrosyl-tRNA synthetase, putative (Trypanosoma cruzi (strain CL Brener)) (UniProt Q4DSP6); assay: Trypanosoma cruzi tyrosyl tRNA synthetase (TcYRS) _High Tyrosine SOP; type: functional; settings: 30 µM; also: in the data most compounds retested in dose-response had high values
T4 sequence (whole entry): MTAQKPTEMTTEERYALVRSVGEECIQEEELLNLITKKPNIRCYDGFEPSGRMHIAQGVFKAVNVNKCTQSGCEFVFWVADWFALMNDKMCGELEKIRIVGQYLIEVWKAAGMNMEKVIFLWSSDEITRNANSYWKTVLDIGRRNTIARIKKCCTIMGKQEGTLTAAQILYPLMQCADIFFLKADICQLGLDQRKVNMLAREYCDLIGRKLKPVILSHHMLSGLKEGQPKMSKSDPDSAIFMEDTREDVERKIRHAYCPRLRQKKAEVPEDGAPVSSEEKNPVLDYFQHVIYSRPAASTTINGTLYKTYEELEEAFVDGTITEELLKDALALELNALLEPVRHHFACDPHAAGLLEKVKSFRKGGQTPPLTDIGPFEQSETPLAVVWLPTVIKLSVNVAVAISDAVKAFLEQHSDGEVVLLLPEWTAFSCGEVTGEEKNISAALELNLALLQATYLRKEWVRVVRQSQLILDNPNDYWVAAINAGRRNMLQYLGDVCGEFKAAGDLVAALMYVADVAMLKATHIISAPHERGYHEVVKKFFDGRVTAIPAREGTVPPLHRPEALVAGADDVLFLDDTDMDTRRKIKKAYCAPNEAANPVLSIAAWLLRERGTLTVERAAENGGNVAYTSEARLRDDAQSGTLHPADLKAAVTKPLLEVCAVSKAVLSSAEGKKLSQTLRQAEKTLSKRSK

[10] = target: T4, Tyrosyl-tRNA synthetase, putative (Trypanosoma cruzi (strain CL Brener)); assay: Trypanosoma cruzi tyrosyl tRNA synthetase (TcYRS) SOP; type: functional; settings: 30 µM
[11] = target: Chromo domain-containing protein 1 (Saccharomyces cerevisiae (strain ATCC 204508 / S288c) (Baker's yeast)) (UniProt P32657); assay: ScCHD-1 Enzyme Inhibition Assay; type: functional; settings: 30 µM; also: in the data most compounds retested in dose-response had high values
Sequence of Chromo domain-containing protein 1 (Saccharomyces cerevisiae (strain ATCC 204508 / S288c) (Baker's yeast)) (P32657 whole entry, the tested form may be a part): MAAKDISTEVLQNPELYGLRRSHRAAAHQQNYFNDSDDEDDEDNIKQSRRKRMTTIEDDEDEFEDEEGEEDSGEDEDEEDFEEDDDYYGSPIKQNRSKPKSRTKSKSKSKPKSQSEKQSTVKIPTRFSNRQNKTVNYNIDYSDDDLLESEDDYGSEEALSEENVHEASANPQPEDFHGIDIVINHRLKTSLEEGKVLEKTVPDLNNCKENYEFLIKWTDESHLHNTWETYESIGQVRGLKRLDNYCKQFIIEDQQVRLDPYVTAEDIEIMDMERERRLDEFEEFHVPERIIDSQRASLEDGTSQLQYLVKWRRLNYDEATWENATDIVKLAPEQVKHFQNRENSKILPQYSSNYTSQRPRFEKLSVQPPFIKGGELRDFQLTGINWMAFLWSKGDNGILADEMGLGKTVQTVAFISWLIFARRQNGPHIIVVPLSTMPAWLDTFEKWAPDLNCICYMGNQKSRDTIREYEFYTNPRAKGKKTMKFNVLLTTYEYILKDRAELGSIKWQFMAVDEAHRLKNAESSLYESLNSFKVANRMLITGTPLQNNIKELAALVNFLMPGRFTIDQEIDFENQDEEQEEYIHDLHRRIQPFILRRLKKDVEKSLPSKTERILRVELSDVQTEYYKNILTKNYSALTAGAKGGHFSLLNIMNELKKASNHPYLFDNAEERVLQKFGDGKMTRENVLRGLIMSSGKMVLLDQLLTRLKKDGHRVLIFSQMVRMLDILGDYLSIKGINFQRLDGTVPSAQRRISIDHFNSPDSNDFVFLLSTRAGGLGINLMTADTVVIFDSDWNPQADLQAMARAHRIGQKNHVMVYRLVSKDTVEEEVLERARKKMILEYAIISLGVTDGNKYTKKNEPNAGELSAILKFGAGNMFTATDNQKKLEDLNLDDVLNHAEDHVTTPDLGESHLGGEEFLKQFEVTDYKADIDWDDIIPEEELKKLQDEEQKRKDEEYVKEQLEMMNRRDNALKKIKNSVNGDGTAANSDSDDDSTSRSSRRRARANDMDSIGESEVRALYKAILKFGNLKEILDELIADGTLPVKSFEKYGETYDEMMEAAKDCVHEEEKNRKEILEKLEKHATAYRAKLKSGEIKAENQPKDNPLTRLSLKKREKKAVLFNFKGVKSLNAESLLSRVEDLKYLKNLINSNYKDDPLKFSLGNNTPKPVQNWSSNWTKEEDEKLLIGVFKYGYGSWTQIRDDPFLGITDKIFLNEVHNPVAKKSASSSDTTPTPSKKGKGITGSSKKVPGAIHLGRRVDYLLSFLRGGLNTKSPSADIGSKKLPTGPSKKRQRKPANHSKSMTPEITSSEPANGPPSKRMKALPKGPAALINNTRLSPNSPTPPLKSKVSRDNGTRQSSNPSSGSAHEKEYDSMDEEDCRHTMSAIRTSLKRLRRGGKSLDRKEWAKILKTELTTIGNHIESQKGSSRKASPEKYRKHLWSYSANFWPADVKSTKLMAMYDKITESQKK

Sequence of Protein translocase subunit SecA (Escherichia coli (strain K12)) (P10408 whole entry): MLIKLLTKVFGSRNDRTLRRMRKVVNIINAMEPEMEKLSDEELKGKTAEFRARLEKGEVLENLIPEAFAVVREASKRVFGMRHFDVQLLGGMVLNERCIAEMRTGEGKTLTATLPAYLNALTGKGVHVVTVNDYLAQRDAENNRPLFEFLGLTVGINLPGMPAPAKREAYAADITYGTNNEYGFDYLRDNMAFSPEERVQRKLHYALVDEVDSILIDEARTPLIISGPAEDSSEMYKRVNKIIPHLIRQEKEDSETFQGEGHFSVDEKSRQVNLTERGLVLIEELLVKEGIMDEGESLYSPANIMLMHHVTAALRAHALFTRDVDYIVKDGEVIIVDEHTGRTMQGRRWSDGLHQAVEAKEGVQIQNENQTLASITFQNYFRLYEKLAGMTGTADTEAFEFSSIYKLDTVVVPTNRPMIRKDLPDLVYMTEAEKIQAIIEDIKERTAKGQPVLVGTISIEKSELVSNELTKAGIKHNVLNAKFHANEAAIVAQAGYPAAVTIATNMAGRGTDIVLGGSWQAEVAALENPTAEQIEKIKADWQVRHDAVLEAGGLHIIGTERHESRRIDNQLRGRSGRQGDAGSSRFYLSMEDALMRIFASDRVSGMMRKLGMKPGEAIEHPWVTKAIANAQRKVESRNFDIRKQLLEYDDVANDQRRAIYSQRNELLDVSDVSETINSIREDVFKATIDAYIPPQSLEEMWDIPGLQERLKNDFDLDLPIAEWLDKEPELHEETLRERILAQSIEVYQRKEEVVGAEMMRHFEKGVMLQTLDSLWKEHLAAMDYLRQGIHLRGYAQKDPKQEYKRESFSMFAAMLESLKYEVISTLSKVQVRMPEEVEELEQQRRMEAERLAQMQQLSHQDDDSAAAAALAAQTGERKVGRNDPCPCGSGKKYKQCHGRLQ
Sequence of Sialic acid-binding Ig-like lectin 9 (Homo sapiens) (Q9Y336 whole entry): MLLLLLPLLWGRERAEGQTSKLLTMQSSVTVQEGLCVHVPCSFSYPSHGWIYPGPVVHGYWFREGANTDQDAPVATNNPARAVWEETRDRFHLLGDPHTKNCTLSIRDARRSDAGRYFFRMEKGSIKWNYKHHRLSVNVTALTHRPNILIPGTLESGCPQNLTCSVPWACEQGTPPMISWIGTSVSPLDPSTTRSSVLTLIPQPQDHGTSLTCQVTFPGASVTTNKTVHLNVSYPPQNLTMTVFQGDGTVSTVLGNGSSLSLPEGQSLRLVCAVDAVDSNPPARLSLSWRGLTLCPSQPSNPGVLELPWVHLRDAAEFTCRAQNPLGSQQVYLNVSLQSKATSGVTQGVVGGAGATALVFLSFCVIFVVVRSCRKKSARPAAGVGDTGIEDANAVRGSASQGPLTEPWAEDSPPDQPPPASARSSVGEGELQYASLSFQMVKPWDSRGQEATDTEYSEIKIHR

Compound	Percent Effect [1] [%]	Percent Effect [2] [%]	Percent Effect [3] [%]	Percent Effect [4] [%]	Percent Effect [5] [%]	Percent Effect [6] [%]	Percent Effect [7] [%]	Percent Effect [8] [%]	Percent Effect [9] [%]	Percent Effect [10] [%]	Percent Effect [11] [%]
Cc1ccc(NC(=O)N2CCOC(C)C2)cc1Cl (stereo not drawn)	-0.48	16.4	-5.38	4.84	2.58	-6.39	26.6	10.5	7.29	21	-3.19
CC(NC(=O)NCc1ccc(Cl)cc1)c1ccccn1 (stereo not drawn)	-1.55	1.27	3.12	3.62	5.23	-6.24	12	12.2	2.08	0	-24.6
Cc1noc(C)c1CNC(=O)N1CCC(C(O)c2ccccc2)CC1 (stereo not drawn)	-4.23	11	-3.81	6.33	7.54	-4.79	-1.8	11.9	2.08	13.6	-3.08
N#Cc1cccc(C(=O)N2CCc3ncc(Cn4cccn4)n3CC2)c1	-2.76	-5.33	6.89	-4.2	-1.74	-56.1	2.22	-20.1	-3.12	-2.5	-3.63
OCC1CCCN1c1cc(NCCc2c[nH]c3ccccc23)ncn1 (stereo not drawn)	-4.95	0	12.3	-7.58	-2.15	0	18.6	35.3	1.07	7.5	-5.88
COCCOc1ccc(NC(=O)N2CCCC2c2ccncc2)cn1 (stereo not drawn)	-2.75	0	2.9	5.29	2.64	-1.47	12.8	11.5	1.91	0	-22.2
COCCN1C(=O)CC(N2CCN(c3ccc(OC)cc3)CC2)C1=O (stereo not drawn)	1.03	6.94	1.7	4.19	4.37	13.7	16.8	-7.93	8.42	15.4	-3.31
CC(C)c1nccn1CCCNC(=O)c1ccc(-c2cncnc2)nc1	-0.347	8	-10.9	8.21	3.21	7.29	16.2	17.9	4.92	13.6	-5.5
